From paper PMC5540273 (PLoS ONE, 2017)

System: MAP3K1
Conditions: concentration: 1 μM, replicates: in singlicate; n = 1
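Also: KINOMEscan kinase panel screen.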

| Structure (SMILES) | %Inh |
| --- | --- |
| COc1ccc(Nc2nccc(NCCNC(=O)c3cc4ccccc4s3)n2)cc1 [GSK1379896] | 15% |
| Clc1ccc(-c2nn3ncccc3c2-c2ccnc(Nc3ccc4c(c3)OCCO4)n2)cc1 [GW829116] | 0% |
| O=C(Nc1cccc(-c2nn3ncccc3c2-c2ccnc(Nc3ccccc3)n2)c1)c1c(F)cccc1F [GSK198271] | 3% |
| Nc1ncc(-c2ccc3nccc(-c4ccncc4)c3c2)cc1S(=O)(=O)N1CCOCC1 [GSK1627798] | 7% |
| Cl.c1ccc(-c2ccc3c(Nc4ccc5[nH]ccc5c4)ccnc3c2)nc1 [GW440138] | 1% |
| COc1cccc(C2=C(Nc3ccc(Cl)c(C(=O)O)c3)C(=O)NC2=O)c1 [SB-390769] | 13% |
| O=C(Nc1n[nH]c2cc(-c3ccoc3)ccc12)C1CC1 [SB-738481] | 0% |
| CCS(=O)(=O)c1ccc(OC)c(Nc2nccc(-c3c(-c4cccc(NC(=O)c5c(F)cccc5F)c4)nn4ncccc34)n2)c1 [GSK326180] | 10% |
| CN(c1ccc(NC(=O)Nc2cc(C(F)(F)F)ccc2F)cc1)c1ccnc(Nc2ccc(S(N)(=O)=O)cc2)n1 [GW809893] | 33% |
| Oc1cc(Nc2ccnc3cc(I)ccc23)ccc1F [GW552771] | 7% |
| CC(=O)N1CCN(c2ccc(Nc3nccc(-c4sc(C(C)C)nc4-c4cccc(NS(=O)(=O)c5cccc(Cl)c5)c4)n3)cn2)CC1 [GSK1660437] | 12% |
| Cn1cc(-c2ccc3c(c2)CCN3C(=O)Cc2cccc(Cl)c2)c2c(N)ncnc21 [GSK2606590] | 11% |
